Screens from PubChem BioAssay.
Dicer inh: inhibitors of human Dicer processing of pre-microRNA; Q9UPY3; cat-ELCCA pre-miR-21 Dicer processing, chemiluminescence; active compounds read high; z-score at 25 µM; 47,000 tested, 6% active; AID 1347074; in the data active = z-score above about 3, passing the limit was not always enough;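 also: plate controls were vehicle for no effect and no enzyme for full effect; higher signal means more uncleaved substrate so more Dicer inhibition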
Starred values were filed as active, the others as inactive. The entries come from a sample that favours hits as a whole.

SMILES	Dicer inh
Cc1ccc(S(=O)(=O)Nc2cc(C(C)C)c(O)c(Cl)c2C)cc1	3.18*
O=[N+]([O-])c1cccnc1Oc1ccc(-c2ccc(Oc3ncccc3[N+](=O)[O-])cc2)cc1	-0.89
C=CCN1C(=O)C(O)(CC(=O)c2ccc(OCC)cc2)c2cc(Br)ccc21 (stereo not given)	2.09
CN(C)CCN1CNc2c(c(=O)n(C)c(=O)n2C)C1	3.49*
Cn1c(NCCCO)nc2c1c(=O)n(Cc1ccc(Cl)cc1)c(=O)n2C	2.37
Cc1ccc2c(c1)N(C)/C(=C/c1ccc3ccccc3[n+]1C)S2	-0.12
Nc1ncnc2sc3c(c12)CCCCC3	1.66
CSc1nnc(-c2ccc(Br)cc2)o1	1.54
Cc1cc2nc3c(c(C(F)(F)F)n2n1)CCc1ccccc1-3	-1.6
CCN(CC)Cc1nc2ccccc2[nH]1	3.38*
Cc1ccc2c(c1)-c1cc(C)nn1C(c1cccc(O)c1O)N2 (stereo not given)	32.5*
CCCN(CCC)C(=S)Nc1cccc(OC)c1	0.47
CC1(C)CC(=O)C2=C(C1)c1c(ccc3ccccc13)NC2c1ccccc1 (stereo not given)	2.97
O=C(CSc1nc2ccccc2nc1N1CCOCC1)N1CCN(c2ccccc2)CC1	2.78
Brc1c(-c2ccccc2)nc2ccccn12	-1.59
O=S(=O)(/C=C/c1ccccc1)c1ccc(F)c(Cl)c1	-0.86
CCOC(=O)c1c(NC(C)=O)sc2c(O)c(Sc3ccccc3)ccc12	4.11*
C=CCNc1nc2c(c(=O)[nH]c(=O)n2C)n1CCO	0.25
COc1ccc(C(OCC(O)Cn2cnc3c2c(=O)n(C)c(=O)n3C)(c2ccccc2)c2ccc(OC)cc2)cc1 (stereo not given)	1.86
Cc1cc(C)c(C(N)=O)c(CC(C)(C)C(=O)O)c1	-0.04
CCCCSC1=C(C#N)C(=O)NC(c2ccc(O)cc2)S1 (stereo not given)	-0.9
CCc1ccccc1CSc1nc(C)cc(C)c1C#N	0.42
O=C(NC(=S)Nc1c(Cl)cccc1Cl)c1ccccc1	0.31
CCOC(=O)C1=C(C)Nc2nnnn2C1c1ccc(OC)cc1 (stereo not given)	0.47
CCN(C(C)=O)c1nc2c3ccccc3n(C(C)=O)c2s1	0.55
SMILES	Dicer inh
COc1cc(C)nc(-n2nc(C)cc2OC)n1	0.16
N#CC(=C1SCCS1)c1ccc(Cl)cc1	4.68*
CCOc1ccc2nc(Nc3nc(O)cc(=O)[nH]3)nc(C)c2c1	2.78
Cc1ccsc1C1CC(=O)Oc2c1c(=O)n(C)c1ccccc21 (stereo not given)	-1.28
C=CCOc1cccc(C2c3c(oc4ccccc4c3=O)C(=O)N2c2nnc(C)s2)c1 (stereo not given)	-2.02
CC1CN(C(=S)Nc2cccc3ccccc23)CC(C)O1 (stereo not given)	-1.49
CN1C(=O)CN(C2CCCCC2)C(=O)c2ccccc21	2.52
CCC(CO)n1cc2c(c1-c1ccccc1)c(=O)n(C)c(=O)n2C (stereo not given)	0.61
Cc1ccc(S(=O)(=O)Nc2cccc3cccc(Br)c23)cc1	3.13*
Nc1nc(-c2csc3ccccc23)cs1	3.26*
COC(=O)c1cc2nc(-c3cccs3)cc(C(F)(F)F)n2n1	-0.66
COc1cc(C2Nc3ccccc3NC3=C2C(=O)CC(c2ccccc2)C3)cc(Br)c1O (stereo not given)	4.89*
COc1ccc(NC(=O)Nc2cncc(C#Cc3ccccc3)c2)cc1	0.81
CCN(CC)CCn1c(C)nc2ccccc21	-0.35
Fc1ccc(N/N=C/Cc2nnnn2-c2ccccc2)c(F)c1	3.89*
CN(C)CCCNCc1cccn1C	3.07*
O=C1CC(c2ccccc2F)Cc2nc(N3CCN(c4ccccn4)CC3)ncc21 (stereo not given)	1.47
O=C(OCc1ccccc1)C(O)C(O)C(=O)OCc1ccccc1 (stereo not given)	-0.17
Cc1cccc(C)c1-n1nnnc1SCc1ccc(Br)cc1	-1.97
CCOC(=O)C1=C(CC)NC2=C(C(=O)CCC2)C1c1ccc(OC)c(Br)c1 (stereo not given)	-1.23
COCCOC(=O)c1c(C)oc2cc(Br)c(OC/C=C/c3ccccc3)cc12	0.03
Cc1cc(=O)[nH]c(SCc2ccccc2Cl)n1	2.52
CCn1c(C(O)c2ccc(N(C)C)cc2)nc2ccccc21 (stereo not given)	2.55
CSc1cccc(N2C(=O)CC3(CCCC3)CC2=O)c1	-1.64
CCCCC(C(=O)O)N1C(=O)C2C3c4ccccc4C(c4ccccc43)C2C1=O (stereo not given)	3.52*
SMILES	Dicer inh
CCOC(=O)c1c[nH]c2c(F)cc(F)cc2c1=O	-0.75
COCc1nnc(NC(=O)COc2ccc(Cl)cc2)s1	0.02
COC(=O)Cn1nnc(N2CCOCC2)n1	0.53
CCOc1ccc(-c2nc(-c3ccc(OC)cc3)no2)cc1OCC	1.64
O=C(Cn1c(NCCO)nc2ccccc21)c1ccco1	-0.78
CSC1=NCN(CCCO)CN1	0.86
COc1cc(C(=O)c2c(C)c(C)c(C)c(C)c2C)cc(OC)c1OC	-0.31
COc1cccc(OC)c1C(=O)NC(=O)Nc1cc(C(F)(F)F)cc(C(F)(F)F)c1	-0.49
CCOC(=O)C(NC(=O)c1ccccc1Cl)(Nc1ccc(C)cn1)C(F)(F)F (stereo not given)	3.04*
CCCN1C(=O)C(O)(CC(=O)c2ccc(C)o2)c2cc(Br)ccc21 (stereo not given)	-0.06
COc1ccc(-c2cc(-c3ccc(C)cc3)[nH]c(=S)c2C#N)cc1	0.56
O=S(=O)(c1ccc(-c2ccno2)s1)N(Cc1ccccn1)Cc1ccccn1	0.59
O=[N+]([O-])c1cc(C(F)(F)F)ccc1Sc1n[nH]c(-c2ccc(Cl)cc2)n1	-0.07
